High-throughput results: PubChem, several laboratories
This is a sample that favours compounds with a hit; in the whole collection about 6.7% have one here.
Anthrax LF inh2: Bacillus anthracis LF protease inhibitors, primary screen, biochemical, multiplex microsphere, MLPCN library. Lethal factor (Bacillus anthracis), P15917. inhibition, % at 10 µM. hit rate 0.12% among 360,000. multiplex microsphere protease cleavage assay
BoNT F protease: BoNT/F light chain protease inhibitors, primary screen, biochemical, flow cytometry, MLPCN library | Multiplex microsphere protease cleavage assay | inhibition, % at 10 µM | hit rate 0.22% among 360,000 | AID 588497, 2011; in the data active = inhibition above about 35%, passing the limit was not always enough; inconclusive = no clear call, values can overlap the other calls
GDH-TPI counter: GDH-TPI coupling enzyme inhibitors, primary screen, artefact control for M. tuberculosis FBA inhibitor project, biochemical, absorbance, full deck; GDH-TPI coupled enzyme counterscreen, NADH absorbance; AID 588335, 2011; hit rate 1.2% among 360,000; inhibition, % at 4.8 µM; in the data active = inhibition above about 30%
Bead autofluor: counter-screen for toxin protease inhibitors: compound fluorescence. compound autofluorescence counterscreen, microsphere flow cytometry; hits give high values. hit rate 3.1% among 360,000. AID 624483. fluorescence intensity (concentration not given with the values); in the data active = fluorescence intensity above about 16000; inconclusive = no clear call, values can overlap the other calls
BoNT A protease: BoNT/A light chain protease inhibitors, primary screen, biochemical, flow cytometry, MLPCN library. Botulinum neurotoxin type A light chain protease (Clostridium botulinum A str. ATCC 3502). multiplex microsphere protease substrate cleavage. inhibition, % at 10 µM. hit rate 0.17% among 360,000. AID 588499, 2011
FBA Mtb inh: Mtb FBA enzyme inhibitors, primary screen, biochemical, fluorescence, strain H37Rv; inhibition, % at 1 µM; purified M. tuberculosis FBA, fluorescence read-out; Fructose-bisphosphate aldolase (Mycobacterium tuberculosis (strain ATCC 25618 / H37Rv)), …; hit rate 2.3% among 360,000; in the data active = inhibition above about 27%
Target sequence (P9WQA3 whole entry, looked up): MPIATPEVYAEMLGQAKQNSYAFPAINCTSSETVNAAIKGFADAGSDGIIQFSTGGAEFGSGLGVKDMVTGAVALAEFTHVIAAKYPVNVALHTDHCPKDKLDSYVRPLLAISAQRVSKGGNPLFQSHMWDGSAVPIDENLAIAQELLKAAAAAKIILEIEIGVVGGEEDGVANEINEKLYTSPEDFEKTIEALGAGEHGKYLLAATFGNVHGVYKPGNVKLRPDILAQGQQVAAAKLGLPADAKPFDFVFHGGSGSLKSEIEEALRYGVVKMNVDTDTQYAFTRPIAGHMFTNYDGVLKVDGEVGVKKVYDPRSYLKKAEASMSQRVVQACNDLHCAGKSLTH
Hits are given with their value; i = inactive; ? = inconclusive; nt = no result given; + = active, no number. Cut-off read from the data, not from the text of the source, unless noted: active = inhibition above about 30%; inconclusive = no clear call, values can overlap the other calls; inactive = below that.

SMILES	Anthrax LF inh2	BoNT F protease	GDH-TPI counter	Bead autofluor	BoNT A protease	FBA Mtb inh
Cn1ncc2c(=S)nc(Cl)[nH]c21	i	i	i	i	i	i
Cc1cccc(N(C(=O)c2snc(C(N)=O)c2N)C(C(=O)NCC2CCCO2)c2cccs2)c1 (stereo not drawn)	i	i	i	i	i	i
COc1ccc(NC(=O)c2ccc(C#N)cc2)cc1NS(=O)(=O)c1ccc(F)cc1	i	i	i	i	i	i
COc1ccc(CNC(=O)Cc2csc(Nc3nc(=S)[nH]c4ccccc34)n2)cc1	i	i	i	i	i	i
CCN1CCN(CCCNC(=O)c2ccc3c(c2)N(Cc2ccccc2)CCS3)CC1	i	i	i	i	i	170
CCOCCCNC(=O)CS(=O)(=O)Cc1nc(-c2cccc(OC)c2)oc1C	i	i	i	21852	?	i
Nc1ccc(-c2nc3ccc(C(=O)O)cc3s2)cc1	i	i	54.4	i	i	nt
N#Cc1cnc(SCC(=O)Nc2ccccc2C(F)(F)F)nc1N	i	i	i	17110	?	i
CCCC(=O)Nc1cccc(-c2nc3cc(C)c(C)cc3o2)c1	i	i	i	i	i	i
CCc1nnc(NS(=O)(=O)c2ccc(NC(=O)/C=C/c3ccc(OC)cc3OC)cc2)s1	i	i	39.7	i	i	i
CCOC(=O)C(CC)n1cnc2c(nnn2-c2ccc(OC)cc2)c1=O (stereo not drawn)	i	i	i	17635	i	i
COc1cc(OC)c(OC)cc1CNC1CCCCCC1	i	i	i	18257	i	i
CCOC(=O)C1=C(CNCc2ccc(C)cc2)NC(=O)NC1c1cc(C)ccc1C (stereo not drawn)	i	i	i	17821	i	i
C/C(=N\O)C(C)(C)Nc1ccc(F)cc1	i	?	i	i	i	i
CC1=C(C(=O)OC(C)C)C(c2cccnc2)n2ncnc2N1 (stereo not drawn)	i	i	i	i	i	i
COc1ccc(C(=O)N2CCCC2)cc1S(=O)(=O)N1CCOCC1	i	i	i	20709	i	i
COc1ccc(OCC(=O)NC(=S)Nc2ccc(N3CCOCC3)c(Cl)c2)cc1	i	i	i	i	i	i
COc1ccc(C2CC(c3ccccc3O)=NN2c2ccccc2)cc1 (stereo not drawn)	i	i	i	i	i	i
CCCCn1c(=N)n(CC(O)c2ccccc2)c2ccccc21 (stereo not drawn)	i	i	i	i	i	i
COc1ccc(N2CC(C(=O)OCC(=O)Nc3cccc(C)c3C)CC2=O)cc1 (stereo not drawn)	i	i	i	i	i	i
O=C(Nc1ccc(F)c(Cl)c1)C1CCCCC1	i	i	i	i	i	i
CCOc1ccc(NC(=O)CSc2nc3ccccc3c(=O)n2CCCC(=O)N2CCCC2)cc1	i	i	i	i	i	i
C=CCN1CCc2cc(O)c(O)cc2C(c2ccccc2)C1 (stereo not drawn)	i	i	i	i	i	i
CCOc1cccc(-c2c(C(=O)N/N=C/c3sccc3C)nnn2-c2nonc2N)c1	i	i	32.2	i	i	i
O=C(Cn1c2[n+](c3ccc(C(F)(F)F)cc31)CCCCC2)Nc1ccccc1	i	i	i	i	i	i
SMILES	Anthrax LF inh2	BoNT F protease	GDH-TPI counter	Bead autofluor	BoNT A protease	FBA Mtb inh
O=C1NC(=O)[C@]2(Cc3ccccc3N3CCN(c4ccccc4)CC32)C(=O)N1c1ccccc1 (stereo partly drawn)	i	i	i	24028	i	i
Cc1cc2oc(=O)cc(CN3CCOCC3)c2c(C)c1Cl	i	i	i	i	i	137
COC(=O)C1C(=O)C2=C(CC1C)NC(C)=C(C(=O)OC1CCCC1)C2c1ccc(N(C)C)cc1 (stereo not drawn)	i	i	i	i	i	i
COc1ccc(CNC(=O)CCCCCn2c(SCC#N)nc3cc4c(cc3c2=O)OCO4)cc1	i	i	i	19698	?	i
O=c1c2ccccc2sc2ccc(NCCCN3CCOCC3)cc12	i	i	i	i	i	i
Cc1ccc(-c2ccc(/C=N/N=C3/NC(=O)C(CC(=O)O)S3)o2)c([N+](=O)[O-])c1 (stereo not drawn)	i	i	36	i	i	i
COc1cc(C=NNc2nc3c([nH]2)c(=O)n(C)c(=O)n3C)ccc1O	i	i	i	i	i	i
Cc1cc2c(C)ccc(C)c2nc1SCC(=O)c1cccs1	i	i	i	i	i	i
CC1=C(C(=O)Nc2cc(C(=O)NCc3ccccc3)ccc2C)SCCO1	i	i	i	i	i	i
Cc1ccc(C(=O)Oc2ccc(C(=O)COC(=O)c3cnccn3)cc2)cc1	i	i	i	16162	i	i
COc1ccc(-n2nc(C(=O)NCC(=O)NCC3CCCO3)c3ccccc3c2=O)cc1Cl (stereo not drawn)	i	i	i	i	i	i
COc1ccc(CC(=O)Nc2cc(C)on2)cc1	i	i	i	i	i	i
Cn1ccsc1=NC(=O)c1ccc(Cl)cc1	i	i	i	i	i	i
Cc1ccc(-c2c(C(=O)N/N=C/c3cccs3)nnn2-c2nonc2N)cc1	i	i	i	i	i	i
Cc1cc(NC(=O)c2cc(-c3ccco3)on2)n(-c2ccccc2)n1	i	i	i	23364	i	i
Cc1c(N(C)C(=O)c2ccc3c(c2)OCO3)c(=O)n(-c2ccccc2)n1C	i	i	i	i	i	i
CCOc1ccc(Br)cc1S(=O)(=O)NCCN(C)C	i	i	i	i	i	i
COc1ccc(N2CS(=O)(=O)/C(=C/N(C)C)C2=O)cc1	i	i	i	20727	i	i
COC(=O)c1nnn(-c2ccc(Cl)c(Cl)c2)c1C(=O)OC	i	i	i	i	i	i
O=C(CN(Cc1ccccc1)S(=O)(=O)c1ccc(Br)cc1)NCc1ccco1	i	i	i	23735	i	i
C=CCSc1nnc(-c2cc3c(s2)-c2ccccc2CC3)o1	i	i	i	i	i	+
CCCC(=N)C1=C(O)CC(CC(C)SCC)CC1=O (stereo not drawn)	i	i	i	i	i	i
COc1ccc(/C=C2\SC(=S)N(CCC(=O)NC3C=CS(=O)(=O)C3)C2=O)cc1 (stereo not drawn)	i	i	i	i	i	i
N#Cc1ccc(NC(=O)CN2C(=O)NC3(CCCC3)C2=O)cc1Cl	i	i	i	i	i	i
COc1ccc(/C=C/C(=O)OCC(=O)N2CCc3ccccc32)cc1	i	i	i	i	i	i
SMILES	Anthrax LF inh2	BoNT F protease	GDH-TPI counter	Bead autofluor	BoNT A protease	FBA Mtb inh
COc1ccc(-c2csc(NC(=O)CSc3nnnn3C)n2)c(OC)c1	i	i	i	?	i	i
O=C(CCC(=O)Nc1ccccc1)NNC(=O)c1cccs1	i	i	i	21744	i	i
COC(=O)c1ccc(NC(=O)Cc2ccccc2)cc1	i	i	i	i	i	i
Nc1cc2sc(-c3ccc(C(=O)O)cc3)nc2cc1Cl	i	i	i	i	i	138.6
O=C(O)c1ccc(COc2c(F)c(F)c(F)c(F)c2F)o1	i	i	i	19586	i	i
COc1ccc(Cc2c(-c3ccccc3)nc3cc(C)c(Br)c(C)n23)c(C)c1	i	i	nt	i	i	i
COc1cccc(CN2CCN(Cc3cc(OC)c(OC)cc3[N+](=O)[O-])CC2)c1	i	i	i	16274	?	i
CCOc1ccc(/C=C2\SC(N3CCCCC3)=NC2=O)cc1	i	i	48	i	i	i
